Where “and” joins values, the source holds several entries; their conditions need not be identical. Equal entries are not always repeated. Results filed as inconclusive are left out. A call without a number means that no potency is given here. Calls of active or inactive are those of the source. Unless noted, calls come from the whole dose curve.
Assays:
[1] = qHTS assay to identify small molecule antagonists of the vitamin D receptor (VDR) signaling pathway - cell viability counter screen (AID 743225; active = well fitted curve in the direction sought with a large enough effect in the repeat runs; an effect the other way counts as inactive or inconclusive; note: nearly all actives have a fitted effect of over 50% in size; note: potency is the fitted concentration of half-maximal effect)
Outline: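 Same-well multiplex: following 16 h treatment of HEK 293T cells carrying a UAS-driven beta-lactamase reporter with compound and agonist (3 nM final), and a 2 h FRET substrate step, CellTiter-Glo was added and luminescence read after 30 min.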

[2] = qHTS assay to identify small molecule agonists of the NFkB signaling pathway - cell viability counter screen (AID 1159515); note: nearly all actives have a fitted effect of over 55% in size; note: potency is the fitted concentration of half-maximal effect
Outline: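 NFkB-bla ME-180 cells, 2,000/well, plated overnight at 37 C; compound added for 5 hr at 37 C. Viability read in the same wells as the bla reporter, by CellTiter-Glo luminescence after 30 min at room temperature.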

[3] = qHTS assay to identify small molecule agonists of the endoplasmic reticulum stress response signaling pathway (AID 1159516; active = well fitted activation curve with a large enough effect in the signal ratio in the repeat runs, not every such curve was filed as active; the % refers to the signal ratio)
Outline: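 CellSensor ESRE-bla HeLa cells, 1,500 per well, plated overnight, then exposed to compounds for 5 hr at 37 C. Beta-lactamase reporter read with LiveBLAzer B/G FRET substrate after 2 hr at room temperature, 405 nm excitation, 460 and 530 nm emission.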

[4] = qHTS assay to identify small molecule antagonists of the retinoid-related orphan receptor gamma (ROR-gamma) signaling pathway - cell viability counter screen (AID 1159520; active = well fitted curve in the direction sought with a large enough effect in the repeat runs; an effect the other way counts as inactive or inconclusive; note: nearly all actives have a fitted effect of over 50% in size; note: potency is the fitted concentration of half-maximal effect)
Outline: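 Tet-on ROR gamma CHO cells (1,000/well) were plated 4 hr, given compounds in DMSO for 2 hr at 37 C, then induced with 1 uM final doxycycline for 16 hr. Viability was read as ATP by CellTiter-Glo luminescence after 30 min.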

[5] = qHTS assay to identify small molecule agonists of the AP-1 signaling pathway (AID 1159526)
[6] = biological target: Retinoic acid receptor RXR-alpha (Homo sapiens) (UniProt P19793); assay: qHTS assay to identify small molecule agonists of the RXR signaling pathway (AID 1159527); note: nearly all actives have a fitted effect of over 35% in size
Chain of Retinoic acid receptor RXR-alpha (Homo sapiens) (P19793 whole entry, looked up): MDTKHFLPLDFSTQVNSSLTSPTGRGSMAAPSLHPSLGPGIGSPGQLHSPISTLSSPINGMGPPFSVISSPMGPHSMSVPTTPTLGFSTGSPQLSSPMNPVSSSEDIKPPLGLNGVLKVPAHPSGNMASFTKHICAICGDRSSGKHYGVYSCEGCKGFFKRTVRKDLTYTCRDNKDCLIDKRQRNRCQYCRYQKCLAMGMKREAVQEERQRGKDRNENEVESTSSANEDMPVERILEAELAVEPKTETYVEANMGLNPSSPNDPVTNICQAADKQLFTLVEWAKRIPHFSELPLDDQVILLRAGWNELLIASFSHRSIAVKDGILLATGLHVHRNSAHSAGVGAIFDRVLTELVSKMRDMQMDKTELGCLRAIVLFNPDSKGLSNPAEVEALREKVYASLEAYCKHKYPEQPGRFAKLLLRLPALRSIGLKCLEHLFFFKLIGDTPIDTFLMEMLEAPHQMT
Outline: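 Compounds in DMSO were added to RXR-alpha-UAS-bla HEK 293T cells kept in 2% charcoal-stripped serum, and incubated 16 hr at 37 C with 5% CO2. Reporter signal came from a 2 hr B/G FRET substrate step.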

[7] = qHTS assay to identify small molecule agonists of the RXR signaling pathway - cell viability counter screen (AID 1159529; active = well fitted curve in the direction sought with a large enough effect in the repeat runs; an effect the other way counts as inactive or inconclusive; note: nearly all actives have a fitted effect of over 50% in size; note: potency is the fitted concentration of half-maximal effect)
Outline: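 Counter screen: CellTiter-Glo luminescence. Cells: RXR-alpha-UAS-bla HEK 293T. Medium: 2% charcoal-stripped FBS. Treatment: 16 h, 37 C. Reagent incubation: 30 min, RT.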

[8] = biological target: Nuclear receptor ROR-gamma (Homo sapiens) (UniProt P51449); assay: qHTS assay to identify small molecule antagonists of the retinoid-related orphan receptor gamma (ROR-gamma) signaling pathway (AID 1159521; active = well fitted curve in the direction sought with a large enough effect in the repeat runs; an effect the other way counts as inactive or inconclusive; note: nearly all actives have a fitted effect of over 50% in size; note: potency is the fitted concentration of half-maximal effect)
Outline: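 Inducible-expression reporter assay: doxycycline (1 uM final) switched on RORγ in CHO cells bearing a ROR response element-luciferase construct, with test compounds present from 2 h beforehand. Decreased luminescence after 16 h defined antagonist activity.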

[9] = qHTS assay to identify small molecule agonists of the endoplasmic reticulum stress response signaling pathway - cell viability counter screen (AID 1159517); note: nearly all actives have a fitted effect of over 50% in size; note: potency is the fitted concentration of half-maximal effect
Outline: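 CellTiter-Glo was added to wells already read for beta-lactamase FRET, and luminescence was recorded 30 min later. Cells: ESRE-bla HeLa, 1,500 per well, compound exposure 5 hr at 37 C.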

[10] = qHTS assay to identify small molecule agonists of the AP-1 signaling pathway - cell viability counter screen (AID 1159525); note: nearly all actives have a fitted effect of over 55% in size; note: potency is the fitted concentration of half-maximal effect
Outline: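 ME-180 AP-1-bla, 2500 cells/well, Opti-MEM + 0.5% dialyzed FBS; overnight 37 °C; cpd 15-pt titration, 5 h 37 °C; CellTiter-Glo 30 min RT; luminescence read; normalised to TOAB and DMSO controls.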

Row | Structure (SMILES) | Potency [1] | Potency [2] | Potency [3] | Potency [4] | Potency [5] | Potency [6] | Potency [7] | Potency [8] | Potency [9] | Potency [10]
1 | CC(=O)CC(=O)Nc1ccc(S(=O)(=O)O)cc1 | inactive | inactive | inactive | inactive | inactive | inactive | inactive |  |  | 
2 | CCOC(=O)c1ccc(C2CCC(NC[C@H](O)COc3ccc(O)c(NS(C)(=O)=O)c3)CC2)cc1 (stereo partly drawn) | 35.9 µM (active) | inactive | inactive | inactive |  |  | 10.1 µM (active) |  |  | 
3 | COC(C)=O | inactive | inactive | inactive |  | inactive | inactive | inactive | inactive |  | 
4 | CCCCCCCCCCCC(=O)OCC(C)OC(=O)CCCCC(=O)O (stereo not drawn) | inactive | inactive |  | inactive | inactive | inactive | inactive | inactive | inactive | inactive
5 | C#CC1(O)CC[C@H]2[C@@H]3CCC4=CCCC[C@@H]4[C@H]3CC[C@@]21C (stereo partly drawn) | 21.3 µM (active) | 13.4 µM (active) |  | 61.1 µM (active) and 26.6 µM (active) |  |  | 24.5 µM (active) and 21.3 µM (active) | 43.3 µM (active) and 23.7 µM (active) | 49 µM (active) and 10.7 µM (active) | 43.6 µM (active) and 15.1 µM (active)
6 | Nc1nc2c(ncn2COCCO)c(=O)[nH]1 |  | inactive |  | inactive | inactive | inactive | inactive | inactive | inactive | inactive
7 | O=C(/C=C/c1ccccc1)OC/C=C/c1ccccc1 | inactive | inactive |  | 54.5 µM (active) | inactive |  | inactive | inactive | inactive | inactive
8 | Fc1ccc(C(c2ccc(F)cc2)N2CCNCC2)cc1 |  | inactive |  | inactive | inactive | inactive |  | inactive | inactive | inactive
9 | OC1CCC(C2CCCCC2)CC1 (stereo not drawn) |  | inactive |  | inactive | inactive | inactive |  | inactive | inactive | inactive
10 | CN(C)Cc1ccccc1O | inactive | inactive |  | inactive | inactive | inactive | inactive | inactive | inactive | inactive
11 | Cc1cc(C(C)(C)C)c(O)c(C)c1Cn1c(=O)n(Cc2c(C)cc(C(C)(C)C)c(O)c2C)c(=O)n(Cc2c(C)cc(C(C)(C)C)c(O)c2C)c1=O | 12.3 µM (active) | inactive |  | inactive | inactive | inactive | inactive | inactive | inactive | inactive
12 | CCOC(=O)Cn1cccc1-c1nc(-c2ccc(OC)cc2)c(-c2ccc(OC)cc2)s1 | inactive | inactive |  | inactive | inactive |  | inactive | inactive | inactive | inactive
13 | CCCNCCC | inactive | inactive |  | inactive | inactive | inactive | inactive | inactive | inactive | inactive
14 | CCCCCCC1CCCC(=O)O1 (stereo not drawn) |  | inactive |  | inactive | inactive |  | inactive | inactive | inactive | inactive
15 | O=c1c(O)c(-c2ccc(O)cc2O)oc2cc(O)cc(O)c12 | inactive | inactive |  | inactive | inactive | inactive | inactive | inactive | inactive | inactive
16 | CCCCC/C=C\C/C=C\CCCCCCCC(=O)O | inactive | inactive |  | inactive | inactive |  |  | inactive | inactive | inactive
17 | CCCCC(CC)CN1CN(CC(CC)CCCC)CC(C)(N)C1 (stereo not drawn) | inactive | 26.8 µM (active) |  | 26.6 µM (active) | inactive |  | inactive | inactive | 21.3 µM (active) | inactive
18 | Cc1nc(-c2ccc(Cl)cc2)oc1COC(C)(C)C(=O)O | inactive | inactive |  | inactive | inactive | inactive | inactive | inactive | inactive | inactive
19 | CCN(CC)C(=O)c1cc(S(=O)(=O)Cc2ccccc2)c(N2CCC(c3ccccc3)CC2)cc1N(CC)CCN(C)C | 17.2 µM (active) | 21.6 µM (active) | inactive |  |  |  | 15.3 µM (active) |  |  | 
20 | Oc1ccccc1O | inactive | inactive |  | inactive | inactive | inactive | inactive | 8.74 µM (active) and 27.3 µM (active) | inactive | inactive
21 | Nc1ccc(C(=O)O)c(O)c1 | inactive | inactive |  | inactive | inactive | inactive | inactive | inactive | inactive | inactive
22 | O=C1NC(=O)[C@@H]2CC=CC[C@H]12 |  | inactive |  | inactive | inactive |  |  | 54.5 µM (active) | inactive | inactive
23 | O=C(O)Cc1ccc2c(c1)C(=O)c1ccccc1CO2 |  | inactive |  | inactive | inactive |  | inactive | inactive | inactive | inactive
24 | Cl[Si](Cl)(c1ccccc1)c1ccccc1 |  | inactive |  | inactive | inactive | inactive | inactive | inactive | inactive | inactive

— PubChem BioAssay (Tox21)
